# Results reported in the supplement of paper PMC3334620.
# The full ranking holds about 33,000 sequences; the median of “E-score (-0.5 to 0.5)” is about -0.016, and the highest 2% start at about 0.32. The sample as a whole holds a higher share of the highest values than the screen did.
# Target: T1, Stp1 (UniProt B3LFK1)
# T1 sequence: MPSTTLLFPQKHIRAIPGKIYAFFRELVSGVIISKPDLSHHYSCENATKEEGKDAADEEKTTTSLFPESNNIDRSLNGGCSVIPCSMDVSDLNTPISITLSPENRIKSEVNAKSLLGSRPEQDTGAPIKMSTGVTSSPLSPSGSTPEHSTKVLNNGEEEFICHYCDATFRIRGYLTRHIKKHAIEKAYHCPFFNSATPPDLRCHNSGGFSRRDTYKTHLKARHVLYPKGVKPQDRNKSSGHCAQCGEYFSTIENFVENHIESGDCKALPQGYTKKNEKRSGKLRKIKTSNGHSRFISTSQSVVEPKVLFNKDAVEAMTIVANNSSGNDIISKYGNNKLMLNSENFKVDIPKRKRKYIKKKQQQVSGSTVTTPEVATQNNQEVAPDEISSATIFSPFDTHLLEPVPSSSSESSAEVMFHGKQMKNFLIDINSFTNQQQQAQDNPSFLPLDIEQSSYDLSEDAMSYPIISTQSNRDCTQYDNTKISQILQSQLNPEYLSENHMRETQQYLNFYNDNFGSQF
# Assay: PBM E-score (8-mer binding enrichment) (E-score (-0.5 to 0.5)); higher = stronger / more preferred TF binding
# Conditions: protein concentration: 200 nM; construct: GST-full length
# How it was run: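 Yeast transcription factors carrying a GST tag, as full-length proteins or DNA-binding domains, were produced by PURExpress in vitro transcription/translation. About 100-200 nM protein was applied to universal all-10-mer Agilent arrays, double-stranded by primer extension on fresh or once-stripped slides. Bound protein was detected with fluorescent anti-GST, and scans were normalised with masliner. The Universal PBM Analysis Suite gave each ungapped eight-base word, pooled with its reverse complement, an E-score, a modified Wilcoxon-Mann-Whitney statistic.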
row,Sequence,PBM E-score
1,ATGCGGGC,0.0547
2,GTTGTGGA,-0.0929
3,ATTCGAAT,0.0494
4,GGGCATGA,-0.0369
5,ACAGTCGG,-0.0418
6,ACCGCTCC,-0.223
7,TGTGCAAA,-0.111
8,ACCAAACA,0.201
9,AGGCGTAC,0.137
10,AGATAACT,-0.103
11,CCAGGCGG,-0.0554
12,GTGGGCAA,-0.0572
13,ATGAGCTG,-0.175
14,ACACGGTG,0.154
15,CGAAAGGC,0.355
16,ACAAAGTG,-0.0329
17,ACTTTTTA,0.157
18,GCCGTACC,0.46
19,AATGTCAC,0.136
20,CACGCGGA,0.294
21,ACGCGGTG,0.0603
22,AGACGTCT,-0.219
23,CACGCCGG,-0.0191
24,CGCGCGGA,0.256
25,ACCCTTTC,-0.15

row,Sequence,PBM E-score
1,AAGGCTCA,0.16
2,CAAACTTG,-0.0331
3,CCTACATC,-0.191
4,ACGGCTCG,0.444
5,ACCATCCG,-0.144
6,AAAACCTA,0.0597
7,ACGCCGAT,0.23
8,AGCACGGA,0.114
9,AAACGGCC,0.368
10,GAATCGGC,0.268
11,AGCGCAGC,-0.112
12,CGGCGAAG,0.292
13,CTAGCCGC,0.395
14,TAGCCGGA,-0.0486
15,CAAAACGC,0.322
16,GGACGGCA,0.441
17,AGCCGCTC,0.337
18,TGGCACCA,0.176
19,ACCCATAC,-0.0919
20,ATATGCCA,0.153
21,CATTGCGC,0.0607
22,CCTTAACC,-0.221
23,CGGCCGTC,0.16
24,ATACGGCA,0.483
25,GTGAGGCA,0.367

row,Sequence,PBM E-score
1,CGGCCGCA,0.325
2,CCCGCTCC,-0.241
3,CAAAACGG,0.308
4,AGGCACTA,0.301
5,CTGCGCGC,0.269
6,AATGGCGT,0.161
7,CTGTGCGA,-0.0295
8,CCAACTGA,-0.167
9,CCCGTGCA,0.0223
10,AACTGCGG,0.173
11,CAGGCGCG,0.113
12,AAACGGAG,0.18
13,AAGGCCGG,0.128
14,ATTTCGCG,0.177
15,CCCGGCAG,-0.227
16,AGGTGGCG,-0.0008
17,ACCTTTCG,-0.121
18,CGAACGGA,0.207
19,AAGGGATA,-0.00219
20,GTTATAAA,0.0721
21,AGCGGCGG,0.337
22,AGCCACTC,0.0834
23,CCTGCGCC,0.295
24,CACCGTTC,0.0204
25,CCGAGGAG,-0.0986

row,Sequence,PBM E-score
1,GACGGGAC,-0.203
2,TCCCCAAA,-0.0405
3,GCCTAGCC,0.0204
4,ATCGGCCG,0.15
5,GGCATTAC,0.364
6,CCCGTGTA,0.0889
7,GCGGCTAC,0.305
8,AAAGGGAC,-0.055
9,GCGCCTCA,0.401
10,CACGCGGG,0.143
11,GCCGCGAA,0.159
12,GAAGCCGC,0.393
13,GAGCCGGA,0.0514
14,CCCAACCC,-0.174
15,CGCGAGGC,0.421
16,CGAGGCTC,0.131
17,CTCTGGGC,-0.215
18,CGTATAAA,0.319
19,AACCGCCC,-0.149
20,AGCTGCAC,-0.111
21,GTTCTCAA,0.2
22,AGCACTTG,-0.266
23,AGGGCGGC,0.14
24,CCCGTCCC,-0.249
25,CCGCGGAG,0.0416

row,Sequence,PBM E-score
1,TGCGCGCA,0.133
2,AAGGGCGT,0.0591
3,CAGCATCC,-0.252
4,AGCGGCTG,0.0689
5,AACTGCCT,0.0172
6,AAAAGGCC,0.174
7,AGAGCGGC,0.307
8,GCGCAAAA,0.227
9,ACGCGGAC,0.0606
10,TCCCAGGA,-0.255
11,AACGGGCT,-0.293
12,AGTGCCCA,0.0772
13,AGGCGCAC,0.179
14,CATTATGG,-0.177
15,CGCCTCAC,0.395
16,GCTCGCCC,-0.205
17,ATGCGGCA,0.467
18,GTGCCGAA,0.322
19,ACAAGCGT,-0.135
20,ACATGGCT,-0.137
21,GCGCACGC,-0.0354
22,GCCCTATA,0.206
23,ATCGCGCC,0.394
24,GCCGTCGC,0.351
25,CGCGCCCC,0.209

row,Sequence,PBM E-score
1,CCGCACGA,0.27
2,TGGACAAA,-0.0269
3,CAGAGCTG,-0.147
4,CGGCCCAC,-0.051
5,AAACGGTT,-0.155
6,GACTACGC,-0.174
7,ACACGCCC,-0.181
8,GCAGCGCA,-0.103
9,AGCCGCTG,0.0781
10,ACTGTTCC,-0.131
11,CCGCGCTC,0.235
12,AATGTGCG,0.18
13,CAACCAGA,0.0587
14,GAGCAGAA,-0.0386
15,CCGGCCGC,-0.018
16,ACATGCCT,0.066
17,CGCGGCAA,0.424
18,GCCGGCAC,0.273
19,ACTATCTG,-0.183
20,CGCAAAAG,0.0708
21,CGGGCGCC,0.269
22,CAACCATG,-0.0314
23,CGTCTTAG,0.0086
24,CTCGGCAA,0.1
25,AGGCACAG,0.133

row,Sequence,PBM E-score
1,CTGCATGC,0.12
2,AAGCACCC,-0.224
3,CACTTAGC,0.0853
4,CGTGGCAG,0.239
5,AGGGCGCA,0.205
6,AGGCTCAA,0.0744
7,AGTACGGG,-0.156
8,ATTGCCGA,0.177
9,CGGCAATC,0.332
10,AGCGCGAA,0.0676
11,CGAGGCGC,0.456
12,TCCGGCAA,-0.00549
13,TCGTATAA,0.136
14,ATGAGAGG,-0.118
15,GCAGCATA,0.0149
16,ACCGCGGT,-0.3
17,GCGGCCGC,0.373
18,CCGCATTC,0.105
19,CAAGCGCC,0.219
20,GTGCCGCA,0.483
21,ACGACCGT,-0.11
22,AGTATAGG,-0.0433
23,AGCCGTGC,0.465
24,ACAGTCTA,-0.00216
25,AACCGTAC,-0.0138

row,Sequence,PBM E-score
1,ATCGCCGG,0.192
2,GGCGGCAC,0.446
3,ATGATCAT,0.17
4,GACGCCGC,0.453
5,ATCTACAC,0.0776
6,CTAGAGAA,0.23
7,CCAGCGCC,0.235
8,GGCGTTTA,0.337
9,CATGCCGC,0.427
10,AAGACGGA,-0.0847
11,CGAAAGGA,-0.102
12,ACCGCCAT,0.0869
13,AGGGCTCA,-0.101
14,GCCATACC,-0.0417
15,CGGCGAGA,0.325
16,AATGTGGC,0.158
17,ACGCGCCT,0.34
18,ACCGTAAA,0.0391
19,GCAGACCC,-0.107
20,GCAACAGC,0.0755
21,AATACGGC,0.453
22,AGGGCGCC,0.343
23,GCTGATCC,-0.116
24,AGGCGCGA,0.392
25,GCAAGGCC,0.151

row,Sequence,PBM E-score
1,CGACGCCG,0.457
2,ACGTGCAG,0.105
3,ATGGCATA,0.226
4,GCTCAACA,0.00726
5,GCCTTTCC,0.381
6,CACGGTCC,-0.109
7,CCCACGGG,-0.166
8,CGGCGCCA,0.463
9,ATGAGGCG,0.35
10,AGGCGACA,0.197
11,AGGCGTAG,-0.0223
12,ACCACGGG,-0.0439
13,AGCCCGCC,-0.0384
14,CCGTTCCA,0.243
15,CCCCGTCA,-0.177
16,GTGGTGTA,0.0559
17,GCCGTCCC,0.378
18,ACGCGCGC,0.289
19,GCGGCGCA,0.463
